Rows were chosen to be rich in hits. Some 13% of all compounds tested hit in one or more screens of this group.
USP8 block: inhibitors of human USP8 deubiquitinase; 4.2% of 47,000 active; Ubiquitin carboxyl-terminal hydrolase 8 (Homo sapiens), P40818; inhibition, % at 20 µM; purified USP8, Ub-rhodamine cleavage fluorescence, 30 min
USP28 block: inhibitors of human USP28 deubiquitinase. purified USP28, Ub-rhodamine cleavage fluorescence, 30 min. inhibition, % at 25 µM. 3% of 47,000 active. AID 1645857, 2021
USP30 block: inhibitors of human USP30 deubiquitinase; Ubiquitin carboxyl-terminal hydrolase 30 (Homo sapiens), Q70CQ3; purified USP30, Ub-rhodamine cleavage fluorescence; inhibition, % at 25 µM; 5.3% of 47,000 active; AID 1645860, 2021
Target sequence (Q70CQ3 whole entry, looked up): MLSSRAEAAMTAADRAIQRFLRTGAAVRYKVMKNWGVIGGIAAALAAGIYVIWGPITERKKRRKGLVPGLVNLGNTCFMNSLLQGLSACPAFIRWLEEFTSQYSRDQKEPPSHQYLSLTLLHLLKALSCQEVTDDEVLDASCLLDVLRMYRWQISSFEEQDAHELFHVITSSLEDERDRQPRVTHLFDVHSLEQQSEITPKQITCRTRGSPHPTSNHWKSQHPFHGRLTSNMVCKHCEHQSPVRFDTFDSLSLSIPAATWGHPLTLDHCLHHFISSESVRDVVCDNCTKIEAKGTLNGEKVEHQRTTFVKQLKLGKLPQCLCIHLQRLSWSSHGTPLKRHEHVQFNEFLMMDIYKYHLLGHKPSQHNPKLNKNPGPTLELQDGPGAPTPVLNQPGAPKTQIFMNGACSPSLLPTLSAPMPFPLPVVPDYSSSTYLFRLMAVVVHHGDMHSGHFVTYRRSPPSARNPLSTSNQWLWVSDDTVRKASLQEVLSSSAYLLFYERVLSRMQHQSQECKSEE
USP10 inh: inhibitors of human USP10 deubiquitinase | inhibition, % at 20 µM | Ubiquitin carboxyl-terminal hydrolase 10 (Homo sapiens), Q14694 | 1.1% of 47,000 active | AID 1645856, 2021 | purified USP10, Ub-rhodamine fluorescence, 60 min
USP17 block: inhibitors of human USP17 deubiquitinase. Ubiquitin carboxyl-terminal hydrolase 17-like protein 5 (Homo sapiens), A8MUK1. purified USP17, Ub-rhodamine cleavage fluorescence, 3 h. inhibition, % at 50 µM. 6.5% of 47,000 active. AID 1645855, 2021
Starred values were filed as active, the others as inactive; i = inactive; . = no result shown. Cut-off read from the data, not from the text of the source: active = inhibition above about 30%; inactive = the rest.

SMILES	USP8 block	USP28 block	USP30 block	USP10 inh	USP17 block
Cc1cccc(C)c1NC(=O)CN1C(=O)CC(c2ccccc2)=Nc2ccccc21	-11.4	-12.6	9.1	39.4*	3.9
Cc1nn(-c2ccccc2)c2nc(C3CCN(C(=O)c4n[nH]c5c4CCC5)CC3)ccc12	17.9	10.1	38.0*	12.0	15.3
Cc1ccccc1NC(=O)CC1COc2ccccc2NC1=O (stereo unspecified)	-3.9	0.0	-8.1	-1.2	-4.4
COc1ccc(-c2nc3ccccc3o2)cc1NC(=O)Cc1ccc(OC)c(OC)c1	-10.0	-24.5	-63.5	-9.1	-48.5
Cc1[nH]ncc1C(=O)N1CCCC(c2cccc(-n3ccnc3C)n2)C1 (stereo unspecified)	7.6	4.1	9.1	1.0	40.1*
Cn1cccc1C(=O)N1CCC2(CC1)COc1ccccc1S(=O)(=O)N(CC1CC1)C2	1.4	5.7	2.5	-1.5	0.1
O=C(CC1CCN(S(=O)(=O)c2ccc(Cl)cc2)CC1)NCc1cccc(F)c1	-12.8	8.0	4.3	2.3	21.0
O=C(c1ccc2c(c1)OCO2)N1CCc2c(nc(-c3ccccc3)[nH]c2=O)C1	6.6	3.4	-6.3	2.4	3.8
O=C(CSc1nnc(CNC(=O)c2ccccc2F)o1)Nc1ccc(Br)cc1	3.2	8.3	-0.1	1.9	32.6*
O=C1c2[nH]nc(-c3ccccc3O)c2C(c2ccc(O)cc2)N1Cc1ccncc1 (stereo unspecified)	19.6	-11.3	-2.0	5.4	-0.1
OCCCn1c(-c2ccccc2)cn2c(-c3ccccc3)c(-c3ccccc3)nc12	30.0	4.6	-0.5	-2.3	25.8
O=C(NCc1noc(-c2cccc(Cl)c2)n1)c1coc(C2CC2)n1	-0.3	14.7	9.3	-2.1	-2.8
CCn1ncc(CN(C)C(=O)c2cnn3c(C(F)F)cc(-c4ccc(OC)cc4)nc23)c1C	-0.6	10.1	18.8	-0.9	0.3
COC(=O)c1ccc(NC(=O)C(=O)CC(=O)c2ccc(OC)cc2)cc1	-106.0	-26.7	-85.0	-5.1	-1.5
CCOC(=O)c1ccc(-n2c(CN3CCN(c4cc(C)ccc4C)CC3)nc3ccc([N+](=O)[O-])cc3c2=O)cc1	19.8	12.1	30.3*	5.7	12.1
Cc1ccc(S(=O)(=O)N(C)c2ccc(OCC(=O)Nc3ccccc3)cc2)cc1	0.0	16.4	18.1	6.6	8.7
CC(C)CNC(=O)C1CCN(c2ccc(-c3ccc(F)cc3)nn2)CC1	5.2	.	.	6.0	2.8
O=C(C(=O)N(Cc1ccccc1)Cc1ccccc1)c1cn(CC(=O)N2CCCCC2)c2ccccc12	1.8	.	.	1.0	14.9
COc1ccccc1-n1cc(C(=O)c2cc(F)ccc2O)cc(C(C)=O)c1=O	32.9*	-112.9	-276.0	-9.3	-30.3
O=C1Oc2nc3ccccc3cc2CN1Cc1ccco1	3.4	16.2	17.1	7.8	52.4*
Cc1cc2nc(Oc3cccc(Cl)c3)c3ccccc3n2n1	2.9	-10.9	-3.4	0.0	61.9*
Cc1ccc(NC(=O)c2c3c(nc4ccccc24)CCCCC3)c(C)c1	11.7	6.3	34.9*	-4.9	74.5*
O=C(CCSc1nnnn1-c1ccccc1)Nc1cc(C(F)(F)F)ccc1Cl	28.3	0.6	7.6	16.1	40.4*
Cc1ccc(N2C(=O)c3ccccc3C2Nc2ccc(F)cc2)nc1 (stereo unspecified)	1.8	-13.4	-19.7	-1.2	-15.1
CCN1CCN(C(=O)c2sc(-c3ccc(F)cc3)nc2C)CC1	-11.8	-4.2	1.1	-1.6	-1.6
SMILES	USP8 block	USP28 block	USP30 block	USP10 inh	USP17 block
COc1ccc(Cn2ccc3nc(N4CCCCC4)ncc3c2=O)cc1	7.3	15.2	28.1	6.4	71.1*
O=C(NCc1ccc2c(c1)OCO2)c1cccc(NC(=O)c2nsc3ccccc23)c1	-28.1	1.8	-35.5	2.6	-5.2
COc1cc2oc(=O)c(CC(=O)N[C@@H](Cc3c[nH]c4ccccc34)C(=O)O)c(C)c2cc1OC	-4.2	-3.1	-3.6	1.5	.
CCN(C(=O)c1nc(-c2ccncc2)no1)c1cccc(C)c1	21.4	-1.0	2.6	0.0	6.4
Cc1cc2cc(CNc3ncnc4c3nnn4C)ccc2[nH]1	9.7	-21.7	-103.9	-10.7	49.1*
O=C(NCCc1ccc(F)cc1)c1cccc(N2C(=O)CCS2(=O)=O)c1	18.2	17.8	36.7*	4.5	17.9
COc1ccc(-c2cc3c(=O)n(CC(=O)Nc4ccccc4F)ccn3n2)cc1OC	-2.0	-3.5	9.4	-1.1	69.9*
CCn1c(=O)c2nscc2n(CC(=O)Nc2ccc(C)cc2C)c1=O	5.9	7.5	-32.8	-6.6	2.7
COc1ccc(Cl)cc1Nc1ncnc2sccc12	-25.7	.	.	-6.2	51.9*
O=C1CCSc2ccccc2N1Cc1cccc(F)c1	-11.7	17.5	-16.3	4.5	-6.1
Fc1ccc(-c2cc3n(c2)CCc2cc4c(cc2-3)OCO4)cc1	47.1*	-30.9	-233.5	-3.8	-22.8
O=C1/C(=C/c2cn(-c3ccccc3)nc2-c2ccc3c(c2)OCCO3)Cc2ccccc21	-95.6	-180.4	i	-6.6	-138.0
COc1ccc(COC(=O)C2=CN(C)S(=O)(=O)N=C2C)cc1F	-220.8	-228.9	i	-2.3	-134.2
CCN1CCN(CCNC(=O)c2ccc(N3CCc4ccccc43)s2)CC1	-16.7	12.1	-67.5	-0.8	0.8
COC(=O)c1ccc(Cn2nnc3c(=O)[nH]c(C4CCCN(S(=O)(=O)c5ccc(C)cc5)C4)nc32)cc1 (stereo unspecified)	25.1	32.3*	36.0*	41.2*	27.5
O=c1cc(CN2CCc3ccccc32)cc[nH]1	32.6*	-102.9	i	-7.4	-86.1
CC1Oc2ccccc2N(Cc2nc(-c3ccccc3)no2)C1=O (stereo unspecified)	-0.6	6.8	2.9	5.8	39.7*
Cc1nn(-c2cccc(Cl)c2)c(Cl)c1/C=C/C(=O)c1ccc2c(c1)OCCO2	-87.8	-9.7	-34.0	-2.7	-11.0
COc1ccccc1CNCC(O)(c1ccccc1)c1ccc(F)cc1 (stereo unspecified)	4.5	20.2	35.9*	0.1	7.7
COc1cccc(N2CCN(c3ccc4nnc(CCC(=O)NC5CCCC5)n4n3)CC2)c1	65.4*	6.7	19.8	-2.0	21.9
COc1cccc(-c2c[nH]c(=O)cn2)c1	-15.3	-0.3	-5.1	3.4	7.1
Cn1c(O)c(C2=Nc3ccccc3SC(c3cccc(O)c3)C2)c(=O)n(C)c1=O (stereo unspecified)	1.5	-7.4	-6.9	16.4	1.5
Cc1ccc(-c2ncc(C(=O)Nc3c(F)cccc3F)c(-c3ccncc3)n2)cc1	60.6*	-109.2	-468.5	-2.6	-135.3
O=C(Nc1ccccc1)C1CCCN(C(=O)c2cc3ccccc3[nH]2)C1 (stereo unspecified)	22.8	9.4	33.4*	3.5	59.9*
